The nature of test [1]: NCI Yeast Anticancer Drug Screen. Data for the rad50 strain (AID 155).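 Also: 0% = growth of vehicle-only cultures of the same strain.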 Particulars: S. cerevisiae rad50 strain growth inhibition, active compounds read high. The method in brief: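 Genetically altered yeast (DNA repair pathway); compound treatment; growth inhibition vs vehicle ctrl.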
Test [2] is described as follows: NCI Yeast Anticancer Drug Screen. Data for the mec2-1 strain (AID 157). Particulars: S. cerevisiae mec2-1 strain, active compounds read high. In short, it runs like this:
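Readout is yeast growth inhibition, normalised to vehicle-treated controls, in the mec2-1 strain exposed to compound.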

Test [3] in a line: NCI Yeast Anticancer Drug Screen. Data for the sgs1 mgt1 strain (AID 161).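 Also: 0% = growth of cultures given vehicle only.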 The following applies: S. cerevisiae sgs1 mgt1 strain, active compounds read high. The method in brief: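 Percent growth inhibition was derived by comparing compound-exposed mutant yeast with vehicle-exposed cultures. The strain carries alterations in DNA damage repair.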
Test [4] is described as follows: NCI Yeast Anticancer Drug Screen. Data for the cln2 rad14 strain (AID 165).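 Also: 0% = growth equal to vehicle treated cultures.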 The following applies: S. cerevisiae cln2 rad14 strain, active compounds read high. In short, it runs like this: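 Relative to vehicle controls, growth inhibition of compound-treated cln2 rad14 yeast was recorded.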
A short description of test [5]: NCI Yeast Anticancer Drug Screen. Data for the bub3 strain (AID 167). The following applies: S. cerevisiae bub3 mutant strain, active compounds read high. The method in brief: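 Yeast carrying a defined mutation is treated with each compound, and growth is compared with that of vehicle-exposed cells to give inhibition.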
Test [6] is described as follows: NCI Yeast Anticancer Drug Screen. Data for the mlh1 rad18 strain (AID 175). The following applies: S. cerevisiae mlh1 rad18 strain growth inhibition, active compounds read high. In short, it runs like this:
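Test agents were incubated with a yeast strain of defined genotype (DNA damage repair defect). Inhibition of growth was derived by comparison with vehicle-exposed cultures.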

Setting [7] is: at 5.0 µM (retest, dose inferred, filed as 0.5).
The mark [8] stands for this setting: at 50.0 µM (retest, dose inferred, filed as 5.0).

Molecules are shown by their SMILES. Compounds without any hit were thinned out: in the full panel of roughly 79,000, 15% have a hit. Values without a mark were called inactive. Active and inactive are the calls of the source. Rule as the data show it: active = growth inhibition above about 70%; inactive = the rest.

On to `NC(=O)c1ncn(C2OC(CO)C(O)C2O)c1O` (stereo not given), for which the growth inhibition in test [1] (setting [7]) was 20%; in test [1] (setting [8]), 6%; in test [1] (at 50.0 µM) it was -7.65%; in test [2] (setting [7]) it was -9%; in test [2] (setting [8]) it was -10%; in test [2] (at 50.0 µM), -11.4%. Besides, the growth inhibition is -3% in test [3] (setting [7]); 7% in test [3] (setting [8]); 11.3% in test [3] (at 50.0 µM); 13% in test [4] (setting [7]); 10% in test [4] (setting [8]); 4% in test [4] (at 50.0 µM). In addition, the growth inhibition in test [5] (setting [7]) is 1%; in test [5] (setting [8]) it was 32%; in test [5] (at 50.0 µM) it was -7.85%; in test [6] (setting [7]), 2%; in test [6] (setting [8]), -4%; in test [6] (at 50.0 µM) it was -47.8%.
On to `CCc1cccc(CC)c1NC(=O)C1=C(C)NC(C)=C(C(=O)Nc2c(CC)cccc2CC)C1c1ccc2c(c1)OCO2`, for which the growth inhibition in test [1] (setting [7]) is 54%; in test [1] (setting [8]), 54%; in test [1] (at 50.0 µM), 91.9% (active); in test [2] (setting [7]), 45%; in test [2] (setting [8]), 45%; in test [2] (at 50.0 µM), 92.5% (active). The growth inhibition in test [3] (setting [7]) is 45%; in test [3] (setting [8]), 45%; in test [3] (at 50.0 µM), 93.2% (active); in test [4] (setting [7]), 26%; in test [4] (setting [8]) it was 26%; in test [4] (at 50.0 µM), 91.3% (active). Further, the growth inhibition is 39% in test [5] (setting [7]); 39% in test [5] (setting [8]); 89.2% (active) in test [5] (at 50.0 µM); 43% in test [6] (setting [7]); 43% in test [6] (setting [8]); 87.5% (active) in test [6] (at 50.0 µM).
Turning to `Cc1cccc2ccc3cc(CC(=O)O)c4cccc(C)c4c3c12`, the growth inhibition in test [1] (setting [7]) was 45%; in test [1] (setting [8]) it was 99% (active); in test [1] (at 50.0 µM), 99.7% (active); in test [2] (setting [7]), 33%; in test [2] (setting [8]), 99% (active); in test [2] (at 50.0 µM) it was 99.8% (active). Further, the growth inhibition in test [3] (setting [7]) was 42%; in test [3] (setting [8]) it was 99% (active); in test [3] (at 50.0 µM) it was 99.8% (active); in test [4] (setting [7]), 33%; in test [4] (setting [8]), 99% (active); in test [4] (at 50.0 µM), 99.5% (active). Besides, the growth inhibition in test [5] (setting [7]) is 32%; in test [5] (setting [8]) it was 99% (active); in test [5] (at 50.0 µM), 99.8% (active); in test [6] (setting [7]) it was 36%; in test [6] (setting [8]), 99% (active); in test [6] (at 50.0 µM), 99.7% (active).
In the case of `N#CC1CCC(c2ccccc2)(c2ccccc2)C1=O` (stereo not given), the growth inhibition was 5% in test [1] (setting [7]); 99% (active) in test [1] (setting [8]); 94.6% (active) in test [1] (at 50.0 µM); 5% in test [2] (setting [7]); 99% (active) in test [2] (setting [8]); 99.7% (active) in test [2] (at 50.0 µM). In addition, the growth inhibition was 4% in test [3] (setting [7]); 100% (active) in test [3] (setting [8]); 99.6% (active) in test [3] (at 50.0 µM); -2% in test [4] (setting [7]); 99% (active) in test [4] (setting [8]); 97.5% (active) in test [4] (at 50.0 µM). The growth inhibition in test [5] (setting [7]) is -4%; in test [5] (setting [8]), 98% (active); in test [5] (at 50.0 µM) it was 74.3% (active); in test [6] (setting [7]), -5%; in test [6] (setting [8]) it was 98% (active); in test [6] (at 50.0 µM), 99.5% (active).
Consider `CCCCC(CC)CNc1ncnc2c1cnn2C` (stereo not given), for which the growth inhibition in test [1] (setting [7]) is 1%; in test [1] (setting [8]), 92% (active); in test [1] (at 50.0 µM), 36.7%; in test [2] (setting [7]), -3%; in test [2] (setting [8]), 91% (active); in test [2] (at 50.0 µM), -1.45%. For the same compound, the growth inhibition was 1% in test [3] (setting [7]); 94% (active) in test [3] (setting [8]); 91.7% (active) in test [3] (at 50.0 µM); -10% in test [4] (setting [7]); 89% (active) in test [4] (setting [8]); 20.9% in test [4] (at 50.0 µM). Moreover, the growth inhibition is 0% in test [5] (setting [7]); 96% (active) in test [5] (setting [8]); 48.4% in test [5] (at 50.0 µM); 14% in test [6] (setting [7]); 96% (active) in test [6] (setting [8]); 32.8% in test [6] (at 50.0 µM).
With `Cc1cc(O)ccc1C1(c2ccc(F)cc2)OC(=O)c2ccccc21` (stereo not given), the growth inhibition in test [1] (setting [7]) was 31%; in test [1] (setting [8]) it was 99% (active); in test [1] (at 50.0 µM), 90.1% (active); in test [2] (setting [7]) it was 32%; in test [2] (setting [8]), 99% (active); in test [2] (at 50.0 µM) it was 91.8% (active). Also, the growth inhibition is 37% in test [3] (setting [7]); 99% (active) in test [3] (setting [8]); 88.2% (active) in test [3] (at 50.0 µM); 31% in test [4] (setting [7]); 97% (active) in test [4] (setting [8]); 91.5% (active) in test [4] (at 50.0 µM). The growth inhibition in test [5] (setting [7]) is 29%; in test [5] (setting [8]), 98% (active); in test [5] (at 50.0 µM) it was 90.3% (active); in test [6] (setting [7]) it was 45%; in test [6] (setting [8]), 99% (active); in test [6] (at 50.0 µM), 89.6% (active).
Consider `O=S(=O)(O)c1ccc2c(c1)C1C(C3C2C2(Cl)C(Cl)=C(Cl)C3(Cl)C2(Cl)Cl)C2(Cl)C(Cl)=C(Cl)C1(Cl)C2(Cl)Cl` (stereo not given), for which the growth inhibition in test [1] (setting [7]) was -7%; in test [1] (setting [8]) it was 80% (active); in test [1] (at 50.0 µM), 85.9% (active); in test [2] (setting [7]), -8%; in test [2] (setting [8]), 94% (active); in test [2] (at 50.0 µM) it was 89.9% (active). The growth inhibition is -19% in test [3] (setting [7]); 77% (active) in test [3] (setting [8]); 81% (active) in test [3] (at 50.0 µM); 34% in test [4] (setting [7]); 89% (active) in test [4] (setting [8]); 83.7% (active) in test [4] (at 50.0 µM). The growth inhibition in test [5] (setting [7]) was 21%; in test [5] (setting [8]) it was 91% (active); in test [5] (at 50.0 µM) it was 88.6% (active); in test [6] (setting [7]), 23%; in test [6] (setting [8]) it was 93% (active); in test [6] (at 50.0 µM), 84.4% (active).
On to `CCCCCCCCCCCc1ccn[nH]1`, for which the growth inhibition was -7% in test [1] (setting [7]); 98% (active) in test [1] (setting [8]); 98.4% (active) in test [1] (at 50.0 µM); 3% in test [2] (setting [7]); 99% (active) in test [2] (setting [8]); 99.3% (active) in test [2] (at 50.0 µM). For the same compound, the growth inhibition in test [3] (setting [7]) was 9%; in test [3] (setting [8]), 99% (active); in test [3] (at 50.0 µM) it was 99.3% (active); in test [4] (setting [7]) it was -18%; in test [4] (setting [8]), 99% (active); in test [4] (at 50.0 µM), 98.3% (active). Besides, the growth inhibition was 14% in test [5] (setting [7]); 98% (active) in test [5] (setting [8]); 99% (active) in test [5] (at 50.0 µM); -3% in test [6] (setting [7]); 98% (active) in test [6] (setting [8]); 98.9% (active) in test [6] (at 50.0 µM).
For the compound `CC(C)(C)c1c2c(c(C(C)(C)C)c3c1OCN(Cc1ccccc1)C3)OCN(Cc1ccccc1)C2`, the growth inhibition is 4% in test [1] (setting [7]); 12% in test [1] (setting [8]); 54.1% in test [1] (at 50.0 µM); 0% in test [2] (setting [7]); -13% in test [2] (setting [8]); 9.25% in test [2] (at 50.0 µM). Moreover, the growth inhibition was -2% in test [3] (setting [7]); -19% in test [3] (setting [8]); 71.7% (active) in test [3] (at 50.0 µM); -15% in test [4] (setting [7]); -38% in test [4] (setting [8]); 17.6% in test [4] (at 50.0 µM). The growth inhibition in test [5] (setting [7]) was -5%; in test [5] (setting [8]) it was 18%; in test [5] (at 50.0 µM), 11.7%; in test [6] (setting [7]) it was -10%; in test [6] (setting [8]), 1%; in test [6] (at 50.0 µM), 41.5%.
As for `CCc1c(C(=O)OC)c(C(=O)OC)c(-c2ccccc2)n1CCn1c(CC)c(C(=O)OC)c(C(=O)OC)c1-c1ccccc1`, the growth inhibition in test [1] (setting [7]) is -2%; in test [1] (setting [8]), 82% (active); in test [1] (at 50.0 µM) it was 50.1%; in test [2] (setting [7]) it was -2%; in test [2] (setting [8]), 64%; in test [2] (at 50.0 µM), 38.2%. In addition, the growth inhibition in test [3] (setting [7]) was -2%; in test [3] (setting [8]), 74% (active); in test [3] (at 50.0 µM), 28.6%; in test [4] (setting [7]), 1%; in test [4] (setting [8]), 52%; in test [4] (at 50.0 µM) it was 25.5%. The growth inhibition in test [5] (setting [7]) was 1%; in test [5] (setting [8]) it was 83% (active); in test [5] (at 50.0 µM) it was 98.5% (active); in test [6] (setting [7]) it was 2%; in test [6] (setting [8]) it was 54%; in test [6] (at 50.0 µM), 40.4%.

Values taken from PubChem BioAssay (NCI).
